TDP1 cell CPT – DT40-hTDP1 cell growth loss with CPT; 420,000 compounds, 12% hits; Potency, µM (titrated, usually from 46.2 µM), without a hit: at the top dose activity change, negative = growth inhibition, hits mostly inhibitors; chicken DT40 Tdp1-/-;hTDP1 cells + 20 nM CPT, ATP luminescence, 48 h; further: potency means the concentration at half of the fitted maximal effect; on the % scale 0 is the no-effect control and ±100 the full control effect; nearly all actives have a fitted effect of over 55% in size
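Cell growth measured by CellTiter-Glo luminescence after a minimum 48 h, 37 C compound exposure with 20 nM CPT in Tdp1-knockout DT40 cells stably expressing hTDP1, seeded 400/well; qHTS titration format.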
Chronic BCR inh – inhibitors of chronic active B-cell receptor signaling | AID 493014 | 340,000 compounds, 0.05% hits | Potency, µM (doses to about 46.1 µM), without a hit: top-dose activity change, negative = inhibition, usual class: inhibitors | ABC-DLBCL IkBa-CBG/CBR reporter, luminescence ratio, 4 h; active means well fitted inhibition curve with a large enough effect in the signal ratio, with a control signal flat, not every such curve was filed as active; inconclusive means small, poorly fitted or top-dose-only effect, or effect the other way, or a change in a side signal; the % refers to the signal ratio;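 further: potency means the concentration at half of the fitted maximal effect; plate controls were basal doxycycline-induced cells for no effect and cells given 10 µM MG132 for full effect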
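Cell line TMD8 (human ABC DLBCL), stably expressing tet-inducible CBG68-IkBa fusion and CBR; IMDM/0.5% FBS; cpd up to 46 uM; dox induction, 4 h, 37C/5% CO2; dual luminescence; green/red ratio; MG132 control.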
IL1B secr inh – blocks inflammasome-driven IL-1 beta release; THP-1 LPS/ATP IL-1B secretion, AlphaLISA, 16 h; stronger effect = lower value; activity change, % at 57.5 µM; 360,000 compounds, 4.7% hits; AID 743279; in the data active means activity change below about -50%; inconclusive means mostly about -30% to -49%; further: on the % scale 0 is the no-effect control and ±100 the full control effect
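THP-1 cells pretreated 1 hr with compounds (up to 57.5 uM final), then stimulated with LPS (250 ng/mL final) plus ATP (1.25 mM final); secreted IL-1B measured by AlphaLISA after 16 hr, decreased signal indicating inhibition.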
DT40 TDP1 no CPT – qHTS for Inhibitors of human tyrosyl-DNA phosphodiesterase 1 (TDP1): qHTS in cells in absence of CPT; Potency, µM (highest dose often 46.2 µM), for the others: at the highest dose activity change, negative = growth inhibition, most hits filed as inhibitors; 420,000 compounds, 15% hits; AID 686978, 2013; DT40 Tdp1-/- hTDP1 cells, no CPT, ATP luminescence, 48 h; further: potency means the concentration at half of the fitted maximal effect; on the % scale 0 is the no-effect control and ±100 the full control effect; nearly all actives have a fitted effect of over 55% in size
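Stably hTDP1-transfected Tdp1-null chicken DT40 cells were treated with library compounds minus camptothecin and grown for at least 48 hr at 37 °C, after which cellular ATP was quantified by luminescence.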
MCF10A rereplic – inducers of DNA re-replication in MCF 10A breast cells. MCF 10A DNA re-replication, Hoechst nuclear intensity, 48 h. Potency, µM (series often up to 46.1 µM), without a hit: top-dose activity, positive = re-replication, hits mostly activators. 350,000 compounds, 2.9% hits. AID 624296; further: potency means the concentration at half of the fitted maximal effect; % of control where 0% means no effect; nearly all actives have a fitted effect of over 50% in size
SW480 rereplic – DNA re-replication induction in SW480 cells; SW480 DNA re-replication, Hoechst DNA content imaging, 48 h; Potency, µM (highest dose often 46.1 µM), for inactives: at the top dose re-replication activation, hits mostly activators; 340,000 compounds, 1.8% hits; AID 624297; further: potency means the concentration at half of the fitted maximal effect; % of control where 0% means no effect; nearly all actives have a fitted effect of over 55% in size
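SW480 cells exposed to compounds for 48 hr at 37 C, 5% CO2, then Hoechst-stained 40 min. Nuclear DNA content imaged by fluorescence scanning (405 nm excitation, 500-530 nm emission); re-replication scored as increased high-intensity nuclei.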
Active calls of the source: *; ? = inconclusive; / = no result shown; [ ] = another dose, or the depositor's remark. Compounds with a hit are over-represented: about 19% of the library has one in this group of screens. Unless noted, the call rests on the fitted dose curve; in most records, active means well fitted curve in the direction sought with a large enough effect; inconclusive means small, poorly fitted or top-dose-only effect, or another doubt; inactive means no such curve, though single readings can be large; an effect the other way counts as inactive or inconclusive.

SMILES	TDP1 cell CPT	Chronic BCR inh	IL1B secr inh	DT40 TDP1 no CPT	MCF10A rereplic	SW480 rereplic
CC(=O)Nc1ccc(NC(=O)c2cc3c(=O)n(Cc4cccnc4)ccc3nc2C)cc1	-5%	/	/	-20%	/	/
Cc1ccc(S(=O)(=O)N2CCN(C(=O)Cn3cnc4c3c(=O)n(C)c(=O)n4C)CC2)cc1C	-16%	3%	-23	2%	16%	-18%
O=C(NC(=S)Nc1cc([N+](=O)[O-])ccc1O)c1cccnc1	21µM*	?	10	26µM*	22%	-2%
CN(Cc1ccccc1)S(=O)(=O)c1ccc(NC(=O)c2cc(=O)c3ccccc3o2)cc1	13µM*	/	/	16µM*	/	/
C/C=C/c1ccc(OCCOc2cccc3cccnc23)c(OC)c1	?	?	-62*	?	?	?
Cc1ccc(CNC(=O)c2ccc3c(c2)CCN3S(=O)(=O)c2ccc(Br)cc2)cc1	-18%	/	/	-24%	/	/
N#Cc1nc(-c2ccc(OCc3ccccc3Cl)cc2)oc1NCCCn1ccnc1	/	1%	/	/	/	/
Cc1onc(-c2ccccc2)c1CNS(=O)(=O)c1ccccc1[N+](=O)[O-]	0%	5%	12	?	?	-2%
COc1cc(Cl)ccc1OC1(C)CCN(Cc2ccc(SC)cc2)C1 (stereo not given)	13µM*	/	?	18µM*	/	/
Cc1ccc(S(=O)(=O)NCCc2nnc3ccc(SCc4ccccc4C)nn23)cc1	16µM*	/	/	16µM*	/	/
Cc1cccc(NC(=O)c2ccc(S(=O)(=O)N3CCC(C)CC3)cc2)n1	?	10%	-12	16µM*	?	31%
O=C(OCc1c(-c2ccccc2)ncc2ccccc12)c1ccccc1C(F)(F)F	1µM*	?	-2	?	?	?
COc1ccccc1N(CC(=O)N1CCN(c2ccc(F)cc2)CC1)S(=O)(=O)c1ccc(C)cc1	26µM*	8%	0	18µM*	?	25%
Cc1ccnc(NS(=O)(=O)c2ccc(NC(=O)c3nc(SC(C)C)ncc3Cl)cc2)n1	-16%	/	/	?	/	/
CCNc1ncc2nc(CCc3ccccc3)c(=O)n(C[C@H]3CCCO3)c2n1	-25%	/	/	0%	/	/
COC(=O)c1sc2cccc(F)c2c1S(=O)(=O)NCc1ccc(F)cc1	-24%	/	/	5%	/	/
CCOC(=O)/C=C(\C)Sc1cc(=O)oc2ccccc12	23µM*	?	-52*	21µM*	?	?
Cc1ccsc1C(=O)N1CCC1(C)C(=O)Nc1cccc(C#N)c1 (stereo not given)	?	/	-11	?	/	/
COc1ccc2cc3cc(C(=O)NCc4cccs4)oc3nc2c1	-24%	?	-54*	?	?	10%
CCOC(=O)c1cc2c(=Cc3ccc(N(C)C)cc3)c3ccccc3n2[n+]1C	0.58µM*	/	-101*	0.46µM*	25%	?
N=C(N)c1ccc(Cl)cc1	20%	0%	21	-12%	28%	-11%
NC(=O)C1CC(=O)N(c2ccc(OCc3ccc(Cl)c(Cl)c3)cc2)C1 (stereo not given)	23µM*	/	-28	?	/	/
Cc1ccc(C(=O)NN(C)c2nc3ccccc3nc2C(F)(F)F)cc1	4.6µM*	-6%	58	3.7µM*	4.6µM*	13µM*
CC(C)(C)OC[C@H](NC(=O)c1[nH]cnc1C(=O)Nc1ccccc1F)C(=O)OC(C)(C)C	21µM*	/	-20	21µM*	/	/
CCOC(=O)[C@]12CCCC=C1N(CCc1ccc(OC)c(OC)c1)C(=O)[C@H](CC(=O)NCc1ccc(C)o1)C2	13µM*	/	4	16µM*	/	/
SMILES	TDP1 cell CPT	Chronic BCR inh	IL1B secr inh	DT40 TDP1 no CPT	MCF10A rereplic	SW480 rereplic
O=C(N/N=C/c1ccc(F)cc1)c1cc(-c2ccco2)nc2ccccc12	12µM*	6%	28	13µM*	13µM*	?
COc1ccc(C2(C)NC(=O)N(CC(=O)Nc3ccc(C)cc3Br)C2=O)cc1OC (stereo not given)	-2%	-18%	-7	-13%	3%	-8%
CCN(CC)CC#CCOC(=O)[C@@](O)(c1ccccc1)C1CCCCC1	/	/	/	/	18%	0%
O=S(=O)(c1ccc(SCc2c(F)cccc2Cl)nc1)N1CCCC1	?	/	11	?	/	/
CN(C(=O)Cn1c(=O)n(CCC(=O)NCc2ccc3c(c2)OCO3)c(=O)c2sccc21)c1ccccc1	-16%	/	/	-1%	/	/
O=C(CSC1=NC(=O)C(c2ccccc2)C(=O)N1)Nc1ccccc1[N+](=O)[O-] (stereo not given)	2%	?	-11	-7%	-7%	-11%
CC(=O)c1ccc(C(=O)N2CCc3c([nH]c4ccccc34)C2c2ccccn2)s1 (stereo not given)	?	?	-3	21µM*	-1%	10%
Cc1cccc(N(C)S(=O)(=O)c2csc(C(N)=O)c2)c1	4%	-2%	2	7%	-12%	0%
Cc1c(C(=O)NCc2cccc(Br)c2)oc2ccc3c(c12)C(=O)CC(C)(C)O3	?	/	/	15µM*	/	/
CC(=O)C(C(C)=O)C(NC(=O)c1cccnc1)(C(F)(F)F)C(F)(F)F	7.3µM*	0%	17	12µM*	21µM*	?
CC(C)n1c(=O)c2ccccc2n1Cc1cn(-c2ccccc2)nn1	-12%	/	5	?	/	/
O=C(CSc1ccccn1)Nc1nonc1[N+](=O)[O-]	3.7µM*	?	-99*	4.1µM*	7%	2%
COc1ccc(N2CCN(c3oc(/C=C/c4cccc(OC)c4)nc3C#N)CC2)cc1	-2%	/	/	10%	/	/
Cc1scc(C(=O)N/N=C/c2ccc(OC(C)C)cc2)c1C	?	1%	-70*	?	16%	6%
CCc1ccc(-c2nn(CC(=O)NC3CCCCC3)c3c2cnc2ccc(OC)cc23)cc1	5.8µM*	/	/	5.8µM*	/	/
Cn1c(=O)c2c(nc(SCCN3CCOCC3)n2Cc2cccc3ccccc23)n(C)c1=O	8.2µM*	0%	-1	5.2µM*	-2%	0%
Cc1onc(-c2c(F)cccc2Cl)c1C(=O)Nc1cccc(S(=O)(=O)N2CCOCC2)c1	-26%	?	8	-28%	4%	1%

Source: PubChem BioAssay
